# HT1080 IDH1KD tx = toxicity to HT-1080 IDH1 knockdown cells (counter line) | HT-1080 IDH1 knockdown viability, ATP luminescence, 48 h | AID 686971 | actives 2% (n = 360,000) | Potency, µM (highest dose often 46.1 µM), for inactives: at the highest dose activity, negative = toxicity, actives largely listed as cytotoxic;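 also: 0% = DMSO wells and -100% = cell-free medium wells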
#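 Knockdown cells (IDH1KD HT-1080) received compounds 2 h after plating at 750 cells/well and were kept 48 h at 37 °C in 5% FBS RPMI. A CellTiter-Glo luminescence read gave % activity for curve fitting.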
# KB-V1 cytotox = KB-V1 MDR subline cytotoxicity; KB-V1 MDR cells viability, CellTiter-Glo, 72 h; Potency, µM (series often up to 46.1 µM), hits mostly cytotoxic; actives 3.4% (n = 400,000); AID 1347076; also: nearly all actives have a fitted effect of over 60% in size
#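 KB-V1, DMEM (no phenol red) + 10% FBS; cpd pin-transferred, titration series; 72 h, 37 degrees C; CellTiter-Glo, luminescence. Data normalized, curve-fit.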
# KB-3-1 tox = KB-3-1 parental cell cytotoxicity; KB-3-1 viability, CellTiter-Glo ATP luminescence, 72 h; actives 1.4% (n = 400,000); AID 1347075; Potency, µM (series often up to 46.1 µM), usual class: cytotoxic; also: nearly all actives have a fitted effect of over 60% in size
#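 Cytotoxicity measured as CellTiter-Glo luminescence after 72 h at 37 C. Compound titrations were pinned onto drug-naive KB-3-1 parental adenocarcinoma cells grown in DMEM with 10% FBS, and normalized data fitted to concentration-response curves.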
# DT40 TDP1 no CPT = qHTS for Inhibitors of human tyrosyl-DNA phosphodiesterase 1 (TDP1): qHTS in cells in absence of CPT | DT40 Tdp1-/- hTDP1 cells, no CPT, ATP luminescence, 48 h | AID 686978, 2013 | actives 15% (n = 420,000) | Potency, µM (highest dose often 46.2 µM), for the others: top-dose activity change, negative = growth inhibition, usual class: inhibitors; also: nearly all actives have a fitted effect of over 55% in size
#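 Stably hTDP1-transfected Tdp1-null chicken DT40 cells were treated with library compounds minus camptothecin and grown for at least 48 hr at 37 °C, after which cellular ATP was quantified by luminescence.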
# TDP1 cell CPT = growth inhibition of DT40 Tdp1-/-;hTDP1 cells with camptothecin (screen for TDP1 inhibitors). actives 12% (n = 420,000). chicken DT40 Tdp1-/-;hTDP1 cells + 20 nM CPT, ATP luminescence, 48 h. AID 686979. Potency, µM (top dose mostly 46.2 µM), inactives show at the top dose activity change, negative = growth inhibition, hits mostly inhibitors; also: nearly all actives have a fitted effect of over 55% in size
#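 Cell growth measured by CellTiter-Glo luminescence after a minimum 48 h, 37 C compound exposure with 20 nM CPT in Tdp1-knockout DT40 cells stably expressing hTDP1, seeded 400/well; qHTS titration format.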
# HT1080-NT tox = kills 2HG-producing HT-1080-NT fibrosarcoma cells; Potency, µM (series often up to 46.1 µM), inactives show at the top dose activity, negative = less viability, actives largely listed as cytotoxic; HT-1080-NT fibrosarcoma viability, CellTiter-Glo ATP luminescence, 48 h; AID 686970; actives 1.6% (n = 360,000);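 also: NT is the 2HG producing partner of a matched IDH1 knockdown line; 0% = DMSO-treated cells and -100% = media-only wells without cells; nearly all actives have a fitted effect of over 55% in size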
#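 Toxicity toward the 2HG-producing NT line was scored as %Activity, normalised to DMSO and no-cell wells, from CellTiter-Glo luminescence after 48 hours' treatment.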
# Active calls of the source: *; i = inactive; ? = inconclusive; · = not tested or not shown; [ ] = dose if it differs, or a comment. The list is not random: actives were taken first. Their share in the collection is about 19%. Calls follow the shape of the dose curve; as a rule, active = well fitted curve in the direction sought with a large enough effect; inconclusive = small, poorly fitted or top-dose-only effect, or another doubt; inactive = no such curve, though single readings can be large; an effect the other way counts as inactive or inconclusive. Unless noted, % is scaled to controls: 0 for no effect and ±100 for the full control effect; potency is read from the fitted curve at half-maximal effect.
SMILES,HT1080 IDH1KD tx,KB-V1 cytotox,KB-3-1 tox,DT40 TDP1 no CPT,TDP1 cell CPT,HT1080-NT tox
CCSc1nnc(NC(=O)CCNS(=O)(=O)c2ccccc2F)s1,4.3%,i,i,-12.6%,-8.0%,-6.5%
Cc1nnc(SCCCn2c(N3CCN(c4ccccc4)CC3)nc3c2c(=O)[nH]c(=O)n3C)s1,-0.2%,?,i,?,?,-0.2%
CCCN(CCC)C(=O)c1cc(-c2ccc3c(c2)OCO3)nc2ccccc12,-28.9%,18.4µM*,i,14.6µM*,14.6µM*,-13.2%
COC(=O)C1CCN(c2nc3ccccc3nc2C(C#N)C(=O)OCC(C)C)CC1 (stereo not given),6.5%,i,i,11.6µM*,23.1µM*,13.0%
COc1cccc(Nc2ccc3cc(S(=O)(=O)N4CCC(C)CC4)ccc3n2)c1,·,?,?,14.6µM*,?,·
Cc1cc(C)c2nc(C(F)(F)F)nc(N3CCN(C(=O)c4ccco4)CC3)c2c1,-0.3%,11.6µM*,i,?,25.9µM*,-9.8%
Cc1ccc(/C=C/c2onc(C)c2S(=O)(=O)N2CCC(C(=O)Nc3ccc(Br)c(C)c3)CC2)cc1,·,i,i,-23.3%,-25.9%,·
CCOC(=O)c1c(NC(=O)CC2SC(N)=NC2=O)sc(C)c1C (stereo not given),-5.5%,i,i,-39.7%,23.1µM*,1.5%
CN(C)c1cccc(C(=O)N2CCC(c3ccncc3)CC2)c1,·,i,?,-75.4%,20.6µM*,·
CN(C)CCSc1nc(-c2ccccc2)nc2c1CCCC2,-10.2%,i,i,16.4µM*,11.6µM*,-22.6%
CN(C)CC1CCC/C(=C\c2ccc(OC(=O)/C=C/c3ccc(Cl)c(Cl)c3)cc2)C1=O (stereo not given),-1.7%,?,?,0.92µM*,0.731µM*,1.6%
COc1cccc(NC(=S)/C(=C(\[O-])c2ccc([N+](=O)[O-])cc2)[n+]2ccccc2)c1,3.5%,i,i,?,?,9.5%
Cc1cc(C)cc(N(CCC#N)C(=O)COC(=O)Cn2[nH]c(=O)c3ccccc3c2=O)c1,0.4%,i,i,-5.1%,-2.7%,-8.5%
CCN(CC)S(=O)(=O)c1ccc(N2CCOCC2)c(NC(=O)C(C)(C)C)c1,5.8%,i,i,-16.1%,?,-0.8%
Cc1ccc(Cl)cc1NC(=O)CN1C=NS(=O)(=O)c2ccccc21,·,?,i,-6.5%,-2.9%,·
CC(=O)Nc1ccc(NC(=O)C2CC(=O)N(c3cccc(Cl)c3)C2)cc1 (stereo not given),2.3%,i,i,?,?,11.1%
COc1ccc(/C=N/Nc2nnc(-c3ccccc3)c(=O)[nH]2)cc1,13µM*,13µM*,5.17µM*,7.31µM*,11.6µM*,13µM*
Cc1ccccc1NC(=O)Cn1c(=O)n(Cc2ccc3c(c2)OCO3)c(=O)c2oc3ccccc3c21,·,·,·,8.2µM*,4.11µM*,·
Cc1nc(NCC(=O)c2c[nH]c3ccccc23)sc1C,·,i,?,?,6.31µM*,·
COc1ccc2c(c1)CC[C@@H]1[C@@H]2CC[C@]2(C)[C@@H](C(C)=O)C[C@@H]12,1.9%,?,?,?,?,-1.9%
Cc1ccsc1C(=O)NCCc1nnc2ccccn12,4.1%,i,i,-1.7%,1.9%,1.2%
C[C@@H](c1ccccc1)N1C[C@@H](COCc2ccccc2)Oc2cc(N3CC[C@H](N(C)C)C3)ccc2S1(=O)=O,11.8%,i,?,-14.2%,-20.9%,1.8%
CCCCCCc1nc2nc(Cl)c(Cl)nc2[nH]1,-1.0%,?,i,8.2µM*,18.4µM*,-0.7%
Cc1ccc([N+](=O)[O-])c(OCCN2C(=O)NC(C)(C)C2=O)c1,3.4%,i,i,-18.5%,0.6%,1.2%
CN(C)S(=O)(=O)Nc1cccc(NC(=O)CC23CC4CC(CC(C4)C2)C3)c1,-27.1%,i,i,-23.7%,-26.0%,-22.5%
SMILES,HT1080 IDH1KD tx,KB-V1 cytotox,KB-3-1 tox,DT40 TDP1 no CPT,TDP1 cell CPT,HT1080-NT tox
Cc1noc(C)c1C(=O)OCC(=O)c1c[nH]c2ccccc12,0.8%,i,i,-25.5%,13.2%,-0.5%
CC(C)(C)C(=O)NC1(C(F)(F)F)NC(=O)N(Cc2ccccc2)C1=O (stereo not given),0.5%,i,i,2.0%,18.3%,-8.6%
O=C(Nc1ccc(F)c(Cl)c1)c1ccc2c(=O)n3c(nc2c1)CCCCC3,-25.0%,?,?,20.6µM*,16.4µM*,-3.8%
CCOC(=O)c1cc2c(C)[nH]c(C)c2cc(C(=O)OCC)c1=O,-3.5%,i,i,7.31µM*,?,-0.6%
Cc1nc([N+](=O)[O-])cn1-c1ccc([N+](=O)[O-])cc1,·,·,·,-3.4%,13.6%,·
O=C(COC(=O)c1ccccc1C(=O)c1ccccc1)NCCc1ccc(Cl)cc1Cl,?,i,i,20.6µM*,?,?
CCCCN(Cc1ccccc1)C(=O)c1oc(=O)c2ccccc2c1-c1ccc(C)cc1,·,i,?,?,20.6µM*,·
CCOC(=O)c1cc(-c2ccccc2)n(CCCC(=O)Nc2cccc(Cl)c2C)c1C,·,i,i,?,?,·
COc1ccc(OCC(=O)N2CCN(c3nnc(-c4ccccc4)c4ccccc34)CC2)cc1,-3.7%,2.59µM*,23.1µM*,18.4µM*,16.4µM*,-26.4%
COc1ccc(-c2ccc3c(c2)C2CC3CCN2C(=O)C(C)(C)C)cc1 (stereo not given),-0.8%,i,?,20.6µM*,?,-2.0%
Cc1cccc(C)c1-n1nnnc1C1(C)CCC(=O)N1Cc1cccnc1 (stereo not given),14.5%,i,i,-24.0%,-9.3%,17.8%
COc1ccc(CC(=O)NCCc2sc(-c3ccc(Cl)cc3)nc2C)cc1OC,·,i,i,20.6µM*,?,·
CCN(CC)c1ccc2nc3c4ccccc4c(=O)cc-3oc2c1,9.9%,i,i,-14.1%,-11.1%,13.1%
Cc1ccc(N(Cc2cccs2)C(=O)COc2ccccc2[N+](=O)[O-])cc1,·,·,·,23.1µM*,20.6µM*,·
CCOc1ccccc1NC(=O)Nc1ccc2nc(N3CCN(C)CC3)cc(C)c2c1,·,?,i,23.1µM*,?,·
N#CC(=C(c1ccccc1)c1ccccc1)c1ccccc1,1.3%,?,?,?,-8.1%,-6.4%
Cc1nc2cnc(OCc3ccccc3)nc2n(C)c1=O,·,·,·,4.0%,11.4%,·
CCOC(=O)C1=C(C)N(CCCCCC(=O)O)C(=O)NC1c1ccc([N+](=O)[O-])cc1 (stereo not given),1.5%,i,i,-8.0%,15.7%,3.3%

# Bioassay records: PubChem, National Center for Advancing Translational Sciences (NCATS)
